ChEMBL document CHEMBL3988442, “University of Dundee, Small-Polar-MMV Screening Library” (2021)
The campaign covered roughly 85,000 compounds. About 440 (0.52%) showed an effect of 50% or more. The sample holds strong results, similar compounds and a random draw of the others, so the mix is not that of the screen.

Experiment: In vitro enzyme assay to detect hydrolysis of chlorophenol red-beta-D-[…] directly proportional to the number of Toxoplasma stably expressing beta-galactosidase
Assay type: functional, organism-based, Toxoplasma gondii
Parameters: scale not given: in the data most compounds retested in dose-response had high values

SMILES | Percent Effect (50 µM) | Percent Effect (10 µM)
N#CC[C@@H](N)c1ccccc1 | -6.546% | 
CSCC(CCO)NC(=O)c1cccc(Cl)c1F (configuration not stated) |  | -4.915%
CN(C)c1ncc2c(n1)CN(C1CCSCC1)C2=O |  | 78.86%
COc1ccccc1C1(CNc2snc(Cl)c2C#N)CCOCC1 |  | -0.2674%
CC(C)n1cc(S(=O)(=O)N2CCSCC2)cn1 |  | 32.53%
O=C(O)C(F)(F)F.O=C(O)C(F)(F)F.c1ccc(CCN2CCn3cc(Cn4cccn4)nc3C2)cc1 |  | -2.685%
CS(=O)(=O)NCC(=O)NCc1cnn2ccccc12 | -11.78% | 
COC(=O)CC(NC(=O)c1cc(C)n[nH]1)C1CC1 (configuration not stated) | 5.421% | 
CC(=O)Nc1ncc(S(=O)(=O)Nc2cccc(O)c2)s1 |  | 62.29%
CCOC(=O)NCc1nn(CCN2CCCC2)c(=O)c2ccccc12 |  | 7.365%
CC(C(N)=O)N1CCN(C(=O)c2ccc(Br)cc2)CC1 (configuration not stated) | 3.88% | 
Cc1cc(CN2CCC3(CC2)COC(COc2ccccn2)C3)no1 (configuration not stated) |  | 96.36%
COCC(=O)NCc1nn(CCN2CCCC2)c(=O)c2ccccc12 |  | 94.96%
COC(=O)c1ccc(C(=O)NC2(C#N)CCCC2)cc1 | -9.94% | 
O=S(=O)(NC1CC1)C1CCN(CCc2ccccn2)C1 (configuration not stated) | 5.549% | 
COc1ccc(C(C)N(C)Cc2c(C3CC3)[nH]c3ncccc23)cc1.Cl (configuration not stated) |  | 65.16%
CCC(N)c1ccccc1OCC(=O)N(C)C (configuration not stated) | -2.206% | 
O=C(OCCOc1cccnc1)C1CC1 | 43.8% | 
CNCC(=O)Nc1ccccc1OC | 7.8% | 
Cn1nnc2c(N3CCCCC3)ncnc21 | -0.3233% | 
Cc1cc2c(cc1S(=O)(=O)N1CCCC(N)C1)OCO2 (configuration not stated) | 6.23% | 
CCN(Cc1nonc1C)C(=O)Cn1nc(C(F)(F)F)cc1C |  | 32.79%
O=C(CNC1(CO)CCOCC1)Nc1cccc(F)c1 | -18.29% | 
N#CCCNC(=O)CN1CCCCCC1 | -10.45% | 

SMILES | Percent Effect (50 µM) | Percent Effect (10 µM)
CCn1nc(C)c(C(C)NC(=O)c2cccc(NCC(=O)O)c2)c1C (configuration not stated) |  | -6.268%
CC[C@H](N)C(=O)N(C)Cc1cccc(OC(F)(F)F)c1 | 4.147% | 
Cc1nc(N2CCN(C(=O)C3CC3)CC2)c2c(n1)c(C)nn2C |  | 0.4782%
Cc1ccc(F)cc1C(=O)N[C@@H]1CCNC[C@H]1O | 19.16% | 
CC(C)=CCN1CCOC(Cn2nc(C)cc2C)C1 (configuration not stated) |  | 97.95%
COc1ccc2[nH]cc(-c3ccnc(NC4CCCC4)n3)c2c1 |  | 56.3%
OC1CCN(c2ccnc(NCCN3CCc4ccccc4C3)n2)C1 (configuration not stated) |  | -7.659%
Fc1ccc(NCC2CCC3(CC2)OCCO3)nc1 | 8.487% | 
NC(=O)C(NC(=O)C1CC=CC1)c1ccc(F)cc1 (configuration not stated) | -2.351% | 
COC(=O)c1cccc(NS(=O)(=O)c2cnc(NC(C)=O)s2)c1 |  | -3.347%
Cc1nn(C)c2c(N3CCC(C)CC3)nc(C3CC3)nc12 |  | 6.306%
CCCNC(=O)c1cc(-c2cnc(N3CCCC3)nc2)cn1C |  | 59.81%
CCNc1ncc2c(n1)CN(c1ccc(Cl)cc1)C2=O |  | 65.79%
Cc1cc(F)ccc1NC(=O)NCC1(O)CCNC1 (configuration not stated) | -14.34% | 
COC(=O)c1cn(CC(=O)Nc2cccc(F)c2)nn1 | -28.09% | 
CCc1nnsc1C(=O)N1CCc2sccc2C1 | -20.28% | 
CSCCCNC(=O)Nc1ncnn1C | -6.612% | 
O=C(O)C1CCCN1c1nc(-c2ccc(Cl)c(Cl)c2)cc(C(F)(F)F)n1 (configuration not stated) |  | 13.78%
c1ccc(-c2ncn(CCCN3CCOCC3)c2-c2ccncc2)cc1 |  | 36.16%
COCC1(C(=O)N2C[C@@H](N)C[C@H]2C(=O)NC(C)C)CC1 | -6.582% | 
CCN(CC)c1nc(Nc2cccc(C(=O)O)c2)nc2ccccc12 |  | -21.05%
Cc1cc(CNCc2c(C)nn(C)c2N2CCOCC2)no1 |  | -17.93%
CCOCCNc1nc(-c2ccncc2)nc2c1CCNCC2 |  | -6.442%
CSCC[C@H](N)C(=O)N(C)Cc1ncc(Cl)n1C | -3.024% | 

SMILES | Percent Effect (50 µM) | Percent Effect (10 µM)
CCn1ccc(C(=O)NCc2ccco2)n1 | -13.38% | 
Cc1nnc(NCc2cccc(OCC3CCCO3)c2)c(C#N)c1C (configuration not stated) |  | 91.1%
Cc1cccc(N2Cc3nc(N4CCC(C)CC4)ncc3C2=O)c1 |  | 14.75%
COc1cccc(NC(=O)Nc2ccc3c(c2)CC(=O)N3)c1 |  | 14.2%
COc1ccc(C(=O)N2CCC(Oc3cccc(C)c3)(C(=O)O)CC2)o1 |  | -1.229%
NC(=O)C1CCCN1C(=O)C1CCNCC1 (configuration not stated) | -2.32% | 
CCN(Cc1nonc1C)C(=O)c1ccc(Br)o1 |  | -1.469%
O=S(=O)(CCN1CCCC1)c1ccc(Cl)cc1 | 0.9615% | 
Cc1ccc(CN(C)C(=O)CSc2nncn2C)o1 | 6.979% | 
CCc1nc(Nc2cccc(C(=O)NC)c2)c2c(n1)c(C)nn2CC |  | 63.37%
O=C(NCC1CCN(C2CC2)C1)c1ccccc1F (configuration not stated) | 13.84% | 
O=C(NCCn1cnc(C2CCCC2)cc1=O)NCc1cccs1 |  | 56.76%
CCc1nc(Nc2ccc(C(=O)NC)cc2)c2c(n1)c(C)nn2CC |  | 64.18%
CCN(CC)CCNC(=O)c1cnc(C(C)(C)C)s1 |  | 0.3139%
O=C(CN1CCn2ccnc2C1)Nc1ccc(Cl)cn1 | -8.564% | 
COc1cc(-c2cnnc(NCCCOC(C)C)n2)cc(OC)c1OC |  | 4.137%
COc1ccc2ccccc2c1CNCC1CCS(=O)(=O)C1.Cl (configuration not stated) |  | -11.16%
CCCc1nc(NCC(=O)N2CCOCC2)c2c(n1)c(C)nn2CC |  | 3.704%
Cc1ccc(CN2Cc3nnn(C)c3C(COCc3ccccn3)C2)s1.O=C(O)C(F)(F)F.O=C(O)C(F)(F)F (configuration not stated) |  | 13.37%
CC(C(=O)Nc1sccc1C(N)=O)N(C)CCOc1ccccc1 (configuration not stated) |  | 66.89%
Cc1cc(S(C)(=O)=O)c(C)c(S(=O)(=O)NC2CCCC2)c1 |  | -4.298%
CC(C)(C(=O)OCC(N)=O)c1ccccc1 | 2.133% | 
N#CCCNC(=O)CN1CCCCC1 | -2.214% | 
CC(=O)Nc1cc(S(=O)(=O)NCCN(C)C)ccc1C | 12.19% | 

SMILES | Percent Effect (50 µM) | Percent Effect (10 µM)
COc1cc2cc(C(=O)NCCC(=O)O)n(C)c2c(OC)c1OC |  | 74.68%
Cc1nccn1CCNc1cc(C2CC(O)C2)ncn1 (configuration not stated) | 47.03% | 
CCc1nnc(NC(=O)c2ccc(S(=O)(=O)NC)o2)s1 | -1.635% | 
O=C(NC1(CCO)CCC1)c1c(O)cc(F)cc1F | -3.362% | 
CC(C)COC1CCN(S(=O)(=O)N2CCCC2)CC1 | 99.18% | 
Cc1nnc(SCCNC(=O)CC2C=CS(=O)(=O)C2)s1 (configuration not stated) | 45.65% | 
O=C1CN(CC(=O)N2CCc3sccc3C2)CCN1 | 8.555% | 
Cc1nn(C)c(C)c1CN(C)C(=O)c1cc(NC(=O)C2CC2)n(C)n1 |  | 51.38%
CCCN(C)C(CO)c1ccc(OC)cc1 (configuration not stated) | -2.385% | 
COC[C@H]1CCC[C@H]1NC(=O)CCn1cncn1 | 1.07% | 
C1CC(COCCc2noc(C3CNC3)n2)CCO1 | 31.48% | 
CCOc1ccccc1CNCC1CCN(CC(C)O)CC1 (configuration not stated) |  | -9.723%
COc1ccc(C(=O)Nc2c(C(=O)N(C)C)nn(C)c2C)cc1 |  | 52.86%
CC(C)n1nc2c(cc1=O)CN(c1ncnc3ccsc13)CC2 |  | 9.432%
OCCOc1ccc(NCc2cccnc2)cn1 |  | 0.5408%
NC(=O)C1(CNCc2cccc(F)c2)CCOCC1 | -0.9049% | 
NC(=O)C(Cc1ccccc1)NS(=O)(=O)Cc1ccccc1Cl (configuration not stated) |  | 50.03%
O=S(=O)(NCCC(O)c1cccs1)c1ccccc1 (configuration not stated) |  | 0.7722%
CCN1CCc2nc(NC(=O)c3cc(Br)c[nH]3)sc2C1 | -7.995% | 
OCc1nncn1-c1ccccc1 | 12.09% | 
CCn1ncnc1CN1CCC2(CCN(C)C2)CC1 | 28.33% | 
CCCn1nc2c(cc1=O)CN(c1ncnc3ccsc13)CC2 |  | -2.045%
CC(C)Sc1ccccc1NS(=O)(=O)N(C)C | 99.92% | 
Brc1cc2c(cc1CN1CCCNCC1)OCO2 | -4.823% | 

SMILES | Percent Effect (50 µM) | Percent Effect (10 µM)
Nc1c[nH]nc1-c1ccccn1 | 64.31% | 
CC(=O)NCCCNCc1ccc(Cl)c2cccnc12 |  | -6.901%
NCc1ccc(N)nc1 | -3.539% | 
CC(C)C(CN)N1CCN(C)CC1 (configuration not stated) | 18.88% | 
OCc1ccccc1CC1CCNCC1 | 2.025% | 
O=C(CN1CC(c2nc(C3CC3)no2)C1)N1CCOCC1.O=C(O)C(=O)O |  | 76.44%
CC(C)OCC(O)CN1CCN(C(C)C)CC1 (configuration not stated) | -5.583% | 
Cc1nc(-n2nc(-c3cccs3)cc2N)[nH]c(=O)c1C |  | 4.893%
CN(Cc1cc2cc(F)ccc2[nH]1)c1cc(C2CCCNC2)ncn1 (configuration not stated) |  | 38.81%
CC(=O)Nc1ncc(S(=O)(=O)Nc2ccc(C)cc2)s1 |  | 70.91%
Cn1ncc2c(N3CCS(=O)(=O)CC3)nc(-c3cccnc3)nc21 |  | 6.498%
OC[C@H]1CCCN1c1nccc(-c2c[nH]nc2C2CCCCC2)n1 |  | 54.25%
O=C(NCCn1cnc(C2CCCC2)cc1=O)c1ccc(=O)[nH]n1 |  | -2.574%
CC1(C)CN(c2ccnc3ccccc23)CC[S+]1[O-] (configuration not stated) | 6.751% | 
CN(CCN)S(=O)(=O)c1cccs1 | -2.794% | 
C[C@@H]1CN(C2CCN(c3ccccc3F)CC2)C[C@]1(C)O |  | 12.36%
CCCn1c(N2CCCC2)nc2c(C)nn(C)c2c1=O |  | 74.14%
CN1CCCN(C(=O)c2ccc(N(C)C)cc2F)CC1 | -3.403% | 
CC(=O)c1c(C)nn(CC(=O)Nc2ccc(F)cc2)c1C |  | 19.31%
CCCN1CCC(Cc2noc(C3CCNC3)n2)CC1 (configuration not stated) | 2.055% | 
COCCNC(=O)Nc1cc(Cl)ccc1OC | 51.47% | 
